Data published in PubChem BioAssay AID1007 (NMMLSC, 2008).
Out of some 190,000 compounds screened, about 80 (0.04%) were called active. Cut-off read from the data, not from the text of the source: active = inhibition above about 40%. Not all results are given here.

Each compound was assayed against Bcl-2-like protein 1 (Homo sapiens) (UniProt Q07817) (assay: Bcl-XL/Bim peptide interaction blockers – biochemical, multiplexed, bead flow cytometry, human Bcl-XL, primary screen (AID 1007)). Details: Bim peptide-Bcl-XL binding, fluorescence, at 10 µM, stronger effect = higher value.
Sequence of Bcl-2-like protein 1 (Homo sapiens) (Q07817 whole entry, looked up): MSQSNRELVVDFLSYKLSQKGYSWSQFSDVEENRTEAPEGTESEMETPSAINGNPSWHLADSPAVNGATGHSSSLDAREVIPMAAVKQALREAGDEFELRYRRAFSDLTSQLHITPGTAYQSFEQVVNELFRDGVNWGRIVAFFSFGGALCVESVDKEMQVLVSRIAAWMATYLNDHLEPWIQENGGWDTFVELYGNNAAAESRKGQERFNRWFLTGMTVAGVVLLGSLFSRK

inhibition, inactive:
CCN1CCC2(CC1)N=C(c1ccc(F)cc1)C(=S)N2C(=O)c1ccc(C)cc1 -10%
Cc1ccc2c(=O)oc(N(C)C)nc2c1 1%
Cc1cc(C)c(C(N)=O)c(Cl)n1 -2%
CCOC(=O)c1ccc(NC(=O)C2CC(=O)Nc3nc4ccccc4n32)cc1 (stereo not drawn) 2%
CCn1c(N)c(Br)c(=O)[nH]c1=O -2%
C#Cc1ccc([C@@H]2C=C(C(=O)O)O[C@H](OCCCCO)C2)cc1 -4%
CCN(CC)CC1(O)CCN(C(=O)c2ccc(Cl)c(Cl)c2)CC1 0%
CCC(CC)c1nnc(NC(=O)/C=C/c2ccco2)s1 -8%
O=C(NCc1ccco1)C(=O)c1cn(CC(=O)N2CCCCCC2)c2ccccc12 -2%
COc1ccc(CNC(=O)CCCn2nc(C)c([N+](=O)[O-])c2C)cc1 -4%
O=C(N1CCCC1)C12CC3CC(C1)CC(C(=O)N1CCCC1)(C3)C2 -4%
Cc1ccccc1CN(c1ccc(C(=O)NCC2CCCO2)cc1)S(C)(=O)=O (stereo not drawn) -6%
O=C(c1cccc(F)c1)N1CCN(c2ccc([N+](=O)[O-])c3cccnc23)CC1 -4%
COc1cccc(C(=O)N2CCCC(CCC(=O)NCc3ccc(F)c(F)c3)C2)c1 (stereo not drawn) -1%
CCOC(=O)CCCNC(=O)COC(=O)c1cc(Br)c(Br)s1 2%
Cc1ccccc1-c1n[nH]c(=S)n1/N=C/c1ccc(-c2ccccc2Br)o1 -1%
CC1CCCC(C)N1/N=C/c1ccccc1OC(F)F (stereo not drawn) 2%
O=C1NC(c2ccccc2)CCC1(Cl)Cl (stereo not drawn) -5%
O=C(O)CC(SCC(=O)Nc1ccc(Br)cc1)C(=O)O (stereo not drawn) -2%
COc1cc(Cl)c(C)cc1NC(=O)COC(=O)c1cc(SC)ccc1Cl -6%
COC(=O)c1ccccc1SC1CC(=O)N(c2cccc(C)c2)C1=O (stereo not drawn) -2%
Cc1ccc(NC(=O)Nc2nnc(-c3ccncc3)s2)cc1 -2%
OCCn1c(-c2ccccc2)csc1=Nc1ccccc1 -3%
COc1ccccc1N1CCN(/N=C\C(Br)=C\c2ccccc2)CC1 -1%
Cc1nc2c(C(=O)NCc3cccs3)cnn2c(C)c1Cc1ccc(F)cc1 1%
O=C(CN(c1cccc(Cl)c1)S(=O)(=O)c1ccccc1)NN=C1CCCC1 -1%
CC(C)C(=O)Nc1c(O)c2ccccc2[nH]c1=O -4%
Cc1cc(C(=O)CCl)c(C)n1CC1COc2ccccc2O1 (stereo not drawn) 0%
COc1cccc2c(N/N=C/c3ccco3)cc(C)nc12 0%
CCc1ccccc1N1C(=O)C2C3CC(=O)C(c4ccccc43)C2C1=O (stereo not drawn) -2%
Cn1nnnc1-c1cc(Cl)cc(Cl)c1 0%
O=C(Oc1ccccc1Cl)c1ccc(N2CCOCC2)c([N+](=O)[O-])c1 3%
COc1ccc(Nc2nc(N)nc(CSC(=S)N3CCC(C)CC3)n2)cc1 20%
CC1CCN(c2ccc(C(=O)Nc3nnc(C4CC4)s3)cc2[N+](=O)[O-])CC1 -12%
NS(=O)(=O)c1cccc(NC(=O)COC(=O)/C=C/c2ccco2)c1 -2%
N#CC1=C(N)Oc2[nH]c(=S)[nH]c(=O)c2C12C(=O)Nc1ccccc12 (stereo not drawn) -1%
Nc1[nH][nH]c(=O)c1N=Nc1ccc2c(c1)OCO2 0%
Cc1cc[n+](-c2[nH]c(=O)sc2/C=N/NC(=O)c2ccccc2[O-])cc1C -7%
O=C(NCC(O)c1ccc([N+](=O)[O-])cc1)C1CCCCC1 (stereo not drawn) 0%
CCCC(C)C(=O)NCc1ccncc1 (stereo not drawn) 0%
CCOc1ccc(S(=O)(=O)Nc2nccs2)cc1 -2%
CCOC(=O)c1c(C)n(C)c2ccc(OC)c(NS(=O)(=O)CC)c12 -7%
COc1cc(C(=O)NCc2ccc3c(c2)cc(C)n3C)cc(OC)c1OC -2%
O=c1[nH]oc(O)c1-c1ncc(C(F)(F)F)cc1Cl -2%
COc1ccc(CC(=O)N[C@@H](CCSC)c2nc3ccccc3[nH]2)cc1 -5%
Cc1cccc(NC(=S)NC(=O)c2ccc(Br)o2)c1 0%
Cc1c(-c2cccc(Cl)c2)nc2ccccc2c1C(=O)OCC(=O)N(C)C1CCS(=O)(=O)C1 (stereo not drawn) 0%
CCOC(=O)C1=C(C)N=C2c3ccccc3C(=O)C2C1c1ccc(Br)cc1 (stereo not drawn) -6%
Cc1ccc(-c2nn(-c3ccccc3)cc2C(=O)Nc2cccc(S(=O)(=O)N3CCOCC3)c2)cc1 -14%
CN(C)c1ccc(C=NCCc2ccc(S(N)(=O)=O)cc2)cc1 -3%
COc1ccccc1-n1c(C)nc2cc(C(=O)NCc3ccc4c(c3)OCO4)ccc21 -10%
CCOC(=O)c1ccc(N2C(=O)CC(N3CCN(C(=O)c4ccccc4)CC3)C2=O)cc1 (stereo not drawn) -1%
O=[N+]([O-])c1ccc(F)cc1Oc1nc(-c2cccnc2)nc2ccccc12 1%
COc1ccc(/C=N/N=C/c2c[nH]c(=O)c(C#N)c2Nc2ccccc2)cc1 11%
COc1cc(C2OC(c3cc(OC)c(OC)c(OC)c3)C(C)C2C)cc(OC)c1OC (stereo not drawn) -1%
CN(C)CCCCCN(C)Cc1cc2ccccc2o1 -2%
COc1ccc(C(=O)COC(=O)COc2ccc(C)c(C)c2)cc1 -2%
Cc1ccc(S(=O)(=O)N(C)c2ccc(OCC(=O)NC3=NCCS3)cc2)cc1 0%
CC(=O)NC1C(Oc2ccc(C)cc2)OC2COC(c3ccco3)OC2C1O (stereo not drawn) -6%
Cc1ccc(C(=O)C(=S)N2CCOCC2)cc1 -9%
COc1cc(CN2CCNC(=O)C2CC(=O)NCCc2ncccc2C)cc(OC)c1 (stereo not drawn) -3%
C=CCn1c(SCC(=O)CC(=O)OCC)nc2cc(C(=O)N3CCC(C(N)=O)CC3)ccc2c1=O -5%
Cc1ccc(C)c(NC(=O)CCC(=O)N/N=C2/CC(=O)CC(C)(C)C2)c1 0%
